Screens as filed in PubChem.
DAX1 inh-1 – inhibits human nuclear receptor DAX1; P51843; AID 504766; HEK293 Gal4-DAX1 luciferase reporter, luminescence; inhibition, % at 6.75 µM; 340,000 tested, 0.99% active;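 active means inhibition above the mean over all tested compounds plus 3 SD, cut at about 4.2% in these data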;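 further: 0% = DAX1-transfected cells with DMSO and 100% = empty-vector control cells with DMSO; inhibition shows as a rise in luminescence from relieved DAX1 repression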
Target sequence (P51843 207-470 limits assumed): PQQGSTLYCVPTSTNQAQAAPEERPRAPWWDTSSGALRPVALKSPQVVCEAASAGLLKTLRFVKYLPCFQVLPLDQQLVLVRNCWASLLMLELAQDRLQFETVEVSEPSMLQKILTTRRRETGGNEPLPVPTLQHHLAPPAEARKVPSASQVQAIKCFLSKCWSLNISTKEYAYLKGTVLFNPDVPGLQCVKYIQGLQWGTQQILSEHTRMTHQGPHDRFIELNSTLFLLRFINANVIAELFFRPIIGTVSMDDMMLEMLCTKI
hcDAF12 agonist – activators of H. contortus DAF-12 nuclear receptor | HEK293 hcDAF-12 lit1-tk-luc reporter, luminescence; 0% DMSO, 100% Δ7-dafachronic acid | 370,000 tested, 1.4% active | activation, % at 6.8 µM;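 active means activation above the mean of all tested compounds plus 3 SD, cut at about 5.5% in these data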;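 further: 100% = response to 3 µM Δ7-dafachronic acid high control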
DAX1 inh-2 – inhibitors of DAX1 repression of SF-1 activated StAR promoter | HEK293T StAR-luciferase reporter, SF-1/DAX-1 repression relief | inhibition, % at 6.8 µM | 370,000 tested, 1.1% active;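 active means inhibition above the mean over all tested compounds plus 3 SD, cut at about 3.6% in these data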;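 further: 0% = DAX-1 cells with DMSO and 100% = cells lacking DAX-1 with DMSO; higher inhibition means more luminescence from relief of DAX-1 repression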
PolyA inhibitor – yeast polyadenylation inhibition. AID 1875. activity score, % at 12 µM. 300,000 tested, 0.02% active. S. cerevisiae SKY197-pL101 polyadenylation reporter, beta-gal luminescence; efflux-impaired pdr1/pdr3 knockout yeast; score 100 = 6 SD above DMSO;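 active means lowest replicate activity score at least 50, where 100 means six control SD above control mean; inconclusive means lowest score under 50 but half or more replicates reach 50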;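 further: yeast exposed to compound for 9 h at 30 °C; higher score means more reporter readthrough which indicates perturbed polyadenylation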
hgDAF12 agonist – activates the H. glycines DAF-12 receptor ligand-binding domain; 370,000 tested, 1.8% active; activation, % at 6.8 µM; AID 687014; HEK293 GAL4-hgDAF12 UAS-luciferase reporter, agonist luminescence; normalized to butyrate control;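 active means activation above a cutoff set at the mean of all screened compounds plus 3 SD, cut at about 10% in these data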;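 further: 0% = DMSO wells and 100% = sodium butyrate wells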
ssDAF12 agonist – activators of S. stercoralis DAF-12 nuclear receptor; HEK293 ssDAF-12/GRIP1 lit1-tk-luc reporter, luminescence; % of 3 µM dafachronic acid response; activation, % at 6.8 µM; AID 652126; 370,000 tested, 1% active;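 active means activation above the mean over all tested compounds plus 3 SD, cut at about 0.9% in these data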;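 further: 0% = DMSO-only wells and 100% = 3 µM delta7-dafachronic acid wells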
* hit, by the source's call; u = inconclusive; x = not tested or not shown. A selection: hits, their analogues and other compounds. The true share with any hit is near 4.1%.

SMILES | DAX1 inh-1 | hcDAF12 agonist | DAX1 inh-2 | PolyA inhibitor | hgDAF12 agonist | ssDAF12 agonist
COc1ccc(-c2cc3ccccc3n2CC(O)CN2CCC(C)CC2)cc1 (stereo not given) | 3 | 5.7* | 3 | 3 | 3 | 0
CCc1ccc(/C(C)=N\Nc2ccc([N+](=O)[O-])cc2)cc1 | 4.3* | 1 | 0 | -24 | 6 | 0
COc1ccc2cc(/C=N/NC(=O)CN(c3ccccc3OC)S(=O)(=O)c3ccccc3)c(Cl)nc2c1 | x | -1 | -1 | x | 0 | -2
O=C(COc1ccccc1)Nc1nc2cc3c(cc2s1)OCO3 | 0 | 6.1* | 3 | -5 | 5 | 0
Cc1ccc(NC(=O)c2cc(NC(=O)c3ccco3)ccc2N2CCOCC2)cc1Cl | -1 | -2 | -1 | -6 | -4 | -1
COc1ccc2nc(Cl)c(/C=N/Nc3ccccn3)cc2c1 | 1 | 2 | 4.1* | -20 | 10 | -1
COc1ccc(-n2c(CSc3ccc(Cl)cc3)n[nH]c2=S)cc1 | x | 0 | -1 | x | 2 | -1
Brc1ccc(-c2noc(CCc3ccccc3)n2)o1 | 2 | 6.1* | 2 | -21 | 7 | 0
CC1=NN(c2ccccc2)C(=O)C1C(=O)C(=O)Nc1ccc(F)cc1 (stereo not given) | 0 | 4 | 4.3* | 2 | 11* | -1
O=C(CCc1ccc(S(=O)(=O)NC2CCCCC2)cc1)NCc1cccnc1 | 3 | -2 | 0 | 1 | -1 | -1
O/N=C(\COc1ccccc1O)c1ccccc1 | -1 | 0 | 0 | -24 | 0 | -1
COc1ccc(-n2nc(C(=O)NCC(=O)N3CCCC3)c3ccccc3c2=O)cc1 | 5.2* | 2 | 0 | -5 | 2 | -1
COc1ccc(CCNC(=O)c2cc(S(=O)(=O)N3CCOCC3)cn2C)cc1OC | 0 | 1 | -1 | 8 | 2 | -1
Cn1cccc1C(=O)N1CCN(S(=O)(=O)c2ccc(Cl)s2)CC1 | x | -1 | -1 | x | -5 | -1
NNC(=O)c1ccc(Cn2cc(Br)cn2)o1 | 4.5* | -1 | 0 | 9 | 3 | -1
CCOC(=O)c1ccc(NC(=O)Nc2ccc3c(c2)OCCO3)cc1 | -1 | -3 | -2 | -4 | -2 | -1
CC(OC(=O)CNC(=O)c1ccco1)C(=O)N(C)c1ccccc1 (stereo not given) | 1 | 1 | 0 | 23 | 5 | -2
O=C(CSC1=NS(=O)(=O)c2cc(F)ccc2N1)NCc1ccccc1Cl | -1 | 0 | 0 | -2 | 1 | -1
Cc1cc2nc(-c3ccc(SCc4ccc(C(=O)O)cc4)nc3)[nH]c2cc1C | 2 | 0 | 2 | 7 | 12* | -1
C(=N\c1ncnc2sccc12)/NOCc1ccccc1 | -1 | -3 | -2 | 95* | -3 | -1
CC(=O)Nc1nc2cc3c(cc2s1)OCO3 | 2 | 4 | 3 | -13 | 13* | -1
O=C(Oc1ccc(-c2nnco2)cc1)c1cc(S(=O)(=O)N2CCOCC2)ccc1F | 1 | 2 | 0 | x | 1 | -1
COC(=O)C1=C(C)N(C)C(=NCc2ccc(C(F)(F)F)cc2)NC1c1cccc(F)c1 (stereo not given) | x | -1 | 0 | x | 3 | -1
CC(C)Nc1cc(C(C)(C)C)nc2c(-c3ccccc3)cnn12 | 6.0* | 3 | 1 | -10 | 9 | -1
CCN(CC)c1ccc(C(=S)NC2CCCCC2)cc1 | -1 | -2 | -1 | 5 | 2 | -1
SMILES | DAX1 inh-1 | hcDAF12 agonist | DAX1 inh-2 | PolyA inhibitor | hgDAF12 agonist | ssDAF12 agonist
CCc1nnc(NS(=O)(=O)c2ccc(NC(=O)c3cccc(Cl)c3)cc2)s1 | 3 | -1 | 1 | 26 | -1 | -1
Cc1[nH]c2ccccc2c1CC(=O)Nc1ccc(Nc2cccnc2)c(-c2ccc(Cl)c(Cl)c2)c1 | x | 0 | -1 | x | 1 | -1
CCOC(=O)[C@@H](NC(=O)CC[C@H]1O[C@@H](n2ccc(=O)[nH]c2=O)[C@H](O)[C@@H]1O)C(C)C | x | -1 | 1 | x | -1 | -1
COCCN1CCCc2nc(-c3ccc(Br)cc3)ccc21 | x | 1 | 4.0* | x | 11* | 0
Cn1c(O)c(N=NC(=O)CNC(=O)c2ccco2)c2ccccc21 | -1 | 1 | -1 | 6 | 0 | 0
Cc1cccnc1NC(=S)Nc1ccc(Br)cc1Cl | 6.7* | 3 | 4 | 4 | 12* | 0
O=[N+]([O-])c1ccc(NCc2ccccc2)nc1 | 1 | 5 | 0 | -2 | 6 | 0
CSc1cccc(NC(=O)c2ccccn2)c1 | x | x | x | -23 | x | x
Cc1cc(C(=O)CSc2cccc[n+]2[O-])c(C)n1-c1ccc(Br)cc1 | x | x | x | 7 | x | x
CC(c1nc2ccccc2[nH]1)N(C(=O)C1=NNC(=O)CC1)c1ccccc1 (stereo not given) | x | 4 | 2 | x | 1 | 1.4*
O=[N+]([O-])c1nn(-c2ccccc2)n(O)c1=NCc1ccc2c(c1)OCO2 | 1 | 2 | 1 | -1 | 4 | -1
COc1cc(OC)c(NC(=O)CCCn2c(=O)oc3ccccc32)cc1Cl | 0 | 0 | 0 | 5 | 1 | -1
Cc1cc(C)nc(Nc2n[nH]c(-c3ccc(C(C)(C)C)cc3)n2)n1 | -1 | -1 | -1 | -7 | 0 | -1
CC/C(=N/NC(=O)c1ccc(Br)o1)c1ccc(Cl)cc1 | 1 | 2 | 1 | 7 | 12* | -1
O=C(O)COn1c(-c2ccccc2)nc2ccc(Cl)cc21 | 0 | 3 | 1 | 4 | 6 | 1.1*
O=C(CN1CCN(C(c2ccccc2)c2ccccc2)CC1)N1CCN(c2ccccc2)CC1 | x | -1 | 0 | -14 | 0 | -1
Cc1cc(C)nc(Nc2n[nH]c(-c3ccccc3C)n2)n1 | 4.6* | 0 | 2 | -20 | 6 | -1
Cc1cc(C)nc(CCNC(=O)C2CCC(=O)N(Cc3ccccc3F)C2)n1 (stereo not given) | 1 | -2 | 3 | -3 | 2 | -1
CCOc1cc(C(=O)N(C)CC(=O)Nc2cccc(F)c2)ccc1OCC(=O)N1CCCCC1 | -1 | 4 | -1 | 0 | 3 | 1.3*
C/C(=N\NC(=O)c1csc(C)c1C)c1ccco1 | 1 | 2 | 1 | 3 | 7 | 0
Oc1ccccc1C=NN=C1c2ccccc2-c2ccccc21 | 1 | 3 | -1 | x | 3 | 2.1*
